# Compound activity as filed in PubChem BioAssay.
# Vaccinia Venus = inhibitors of vaccinia virus (Venus reporter); Vaccinia virus Venus reporter expression, fluorescence; Potency, µM (highest dose often 36.5 µM), for inactives: at the highest dose activity change, negative = inhibition, actives largely listed as inhibitors; 330,000 tested, 0.46% active; calls by dose curve; tested in A549 cells; further: on the % scale 0 is the no-effect control and ±100 the full control effect; nearly all actives have a fitted effect of over 30% in size
# Pf growth 96h = P. falciparum growth inhibition at 96 hours; 320,000 tested, 6.9% active; P. falciparum luciferase reporter growth, 96 h; Potency, µM (series often up to 28.7 µM), inactives show at the top dose activity change, negative = inhibition, hits mostly inhibitors; AID 504834; further: on the % scale 0 is the no-effect control and ±100 the full control effect
#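 96 h incubation, 37 C, 5% CO2, of luciferase-reporter P. falciparum-infected RBCs (2% hematocrit, 0.05% parasitemia final) with test compounds; endpoint luminescence.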
# Vaccinia mCherry = vaccinia inhibition (mCherry reporter). Vaccinia virus mCherry reporter infection, fluorescence. Potency, µM (highest dose often 36.5 µM), without a hit: at the highest dose activity change, negative = inhibition, usual class: inhibitors. 310,000 tested, 0.63% active. AID 720579; calls by dose curve; tested in A549 cells; further: on the % scale 0 is the no-effect control and ±100 the full control effect; nearly all actives have a fitted effect of over 35% in size
# Pf growth 48h = inhibits P. falciparum growth in the first generation, 48 h; P. falciparum luciferase growth in erythrocytes, 48 h; Potency, µM (series often up to 28.7 µM), without a hit: top-dose activity change, negative = inhibition, usual class: inhibitors; 310,000 tested, 5.9% active; AID 504832; further: on the % scale 0 is the no-effect control and ±100 the full control effect
#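 Firefly luciferase activity from engineered P. falciparum reports growth; inhibitors lower the luminescent signal. Cultures contained 2% hematocrit erythrocytes at 0.1% final parasitemia.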
# NS1 function inh = influenza NS1 inhibition | 270,000 tested, 0.4% active | Potency, µM (doses to about 46.1 µM), for the others: top-dose activity, positive = more growth; calls by dose curve; further: actives are rising curves; nearly all actives have a fitted effect of over 50% in size
#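 OD600 was taken as the measure of yeast growth restored by compound in an NS1-expressing S. cerevisiae strain. Cells had been washed out of glucose medium and diluted 1:100 into galactose -URA medium, pH 6.0.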
# HCV inhibitor = inhibitors of hepatitis C virus infection; 340,000 tested, 3.4% active; Potency, µM (series often up to 41.8 µM), for inactives: at the highest dose activity change, negative = inhibition, actives largely listed as inhibitors; Huh7.5.1 HCVcc-Cre infection, luciferase reporter, 44 h; further: on the % scale 0 is the no-effect control and ±100 the full control effect
#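 Luciferase read-out (15 sec integration) after a 15 min room-temperature substrate step quantifies HCVcc-Cre infection. Cells, 1,000 per well, had compound added 4 h post-plating, then virus at ~0.5 moi, and were cultured 44 h.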
# The depositor's hits bear a star; i = inactive; u = inconclusive; x = not tested or not shown. Hits are enriched below; roughly 11% of the tested compounds scored in any of these assays. Unless noted, the call rests on the fitted dose curve; in most records, active means well fitted inhibition curve with a large enough effect; inconclusive means small, poorly fitted or top-dose-only effect, or another doubt; inactive means no such curve, though single readings can be large or run the other way. Potency means the concentration at half of the fitted maximal effect.
SMILES,Vaccinia Venus,Pf growth 96h,Vaccinia mCherry,Pf growth 48h,NS1 function inh,HCV inhibitor
COc1ccc(C(C(=O)NC2CCCC2)N(C(=O)c2ccoc2C)c2ccccc2)cc1 (configuration not stated),x,-25%,x,-28%,-4%,2%
Cc1nn(Cc2ccc(C(=O)NN)o2)c(C)c1Cl,x,u,x,-18%,5%,13µM*
COc1cc(C=C2CN(C)C(=O)C2=O)ccc1O,0%,x,i,x,x,x
Cc1ncc(CN2CCC(CO)(CCc3ccccc3)CC2)s1,x,u,x,u,-3%,-9%
Cc1cc(CN2CCCC(N3CCc4ccccc4C3)C2)cc(C)c1O (configuration not stated),x,10µM*,x,u,8%,-13%
CC(=O)Nc1ccc(Nc2nnc(-c3ccc(C)c(S(=O)(=O)NCC4CCCO4)c3)c3ccccc23)cc1 (configuration not stated),x,1.2µM*,x,1µM*,-34%,8%
CCOC(=O)C1(CCOc2ccccc2)CCN(CCCn2cccn2)CC1,-10%,u,-9%,u,-2%,-11%
O=S(=O)(c1ccc(SCCOc2ccccc2Cl)nc1)N1CCCC1,x,u,x,-71%,x,13µM*
Cc1cc(O)ccc1Nc1nc(-c2cccs2)cs1,u,4%,u,399%,x,u
CCCc1nnc(SCC(=O)N2CCCCC2C)n1CC (configuration not stated),x,u,x,32%,7%,2%
CN1C(=O)NC(c2ccc([N+](=O)[O-])cc2)C2=C1CC(C)(C)CC2=O (configuration not stated),x,u,x,-11%,4%,18%
O=C(CCCCCn1c(=O)[nH]c2ccccc2c1=O)NCCCN1CCN(c2ccccc2F)CC1,-19%,12%,i,x,0%,13µM*
COc1cc(CNCCCN2CCOCC2)cc(Br)c1OCc1ccc(Cl)cc1,x,u,x,u,-6%,1.8µM*
CCCCN1Cc2cc(C(=O)c3cc(OC)ccc3O)cnc2NC1=O,-4%,9.3µM*,-10%,u,2%,0%
Nc1nc(-n2cnnc2)nn1-c1ccccc1,-3%,2%,-13%,7%,-1%,-8%
Cc1cccc(NC(=O)c2c([N+](=O)[O-])c(C(C)(C)C)nn2C)c1,-17%,u,-22%,-11%,4%,-2%
Cc1ccc(Nc2c(-c3ccccn3)nc3cc(C)ccn23)cc1,u,9.3µM*,u,u,x,2.8µM*
CCOc1ccc(NC(=S)NC(=O)/C=C/c2ccco2)cc1,-29%,12µM*,-21%,-22%,12%,u
S=c1[nH]nc(-c2ccncc2)n1CC1CCCO1 (configuration not stated),-12%,20%,x,3%,2%,5%
CC1CCCCN1CCNC(=O)c1ccc2c(c1)N(Cc1cccc(Cl)c1)C(=O)c1ccccc1S2=O (configuration not stated),u,2%,-4%,2.9µM*,-3%,u
CN(C)CCNc1c2c(c(C#N)c3nc4ccccc4n13)CCCC2,-13%,u,-6%,u,-11%,-19%
NS(=O)(=O)c1cc(Br)c(N=Nc2ccc(O)c3ncccc23)c(Br)c1,x,x,x,x,3%,x
CCOc1ccc(/C=N/NC(=O)c2ccc(F)cc2)cc1CN1CC2CC(C1)c1cccc(=O)n1C2 (configuration not stated),-19%,18%,i,5.2µM*,x,u
CCC1(C)Cc2c(sc3nc(SCC(=O)O)[nH]c(=O)c23)CO1 (configuration not stated),2%,8.3µM*,i,19%,10%,5%
C(=N\Nc1nc2ccccc2[nH]1)/c1c[nH]c2ccccc12,-19%,26%,-4%,0.66µM*,11%,u
SMILES,Vaccinia Venus,Pf growth 96h,Vaccinia mCherry,Pf growth 48h,NS1 function inh,HCV inhibitor
Cc1ccc(-c2c(C(=O)N/N=C/C3CCCCC3)nnn2-c2nonc2N)cc1,-10%,u,-26%,u,14%,10%
CCOc1ccc(S(=O)(=O)N(C)c2ccc(OCC(=O)Nc3nccs3)cc2)cc1,-15%,u,-7%,1.9µM*,x,u
Cc1ccc(C)c(NC(=O)CN(C)C(=O)c2cccc(S(=O)(=O)N3CCCC3)c2)c1,-4%,u,-13%,u,x,-3%
Cc1ccc2nc(C)cc(N/N=C/c3cccc(O)c3)c2c1,u,-39%,-25%,u,-24%,-16%
Cc1c(C(C)C)c(=O)n(-c2ccccc2)n1C,x,-16%,x,-12%,x,x
CCNC(=O)COC(=O)C1C(C(=O)OCC)=C(C)NC(C)=C1C(=O)OCC,x,x,x,-3%,-16%,7%
Cc1c(O)ccc(/C(Cc2ccc3ccccc3n2)=N\N)c1O,x,u,x,u,1%,u
O=S(=O)(c1ccc(SCCOc2cccc(Br)c2)nc1)N1CCCC1,-21%,u,-7%,u,x,10µM*
O=C1NCCOC(=O)[C@H](Cc2ccc(F)cc2)C/C=C\C[C@@H]1CC(=O)N(CCO)Cc1ccccc1,-19%,x,-29%,x,x,11µM*
COc1cc(OC)cc(C(=O)Nc2cccc(C(C)=O)c2)c1,x,-19%,x,u,-12%,-17%
NC(=O)CSC1=Nc2ccccc2C2=NC(CC(=O)NCc3cccs3)C(=O)N12 (configuration not stated),4%,21%,6%,7%,-4%,12%
COc1ccc([C@@H]2Sc3cc(OC)ccc3N(CCN(C(C)C)C(C)C)C(=O)[C@H]2OC(C)=O)cc1,x,u,x,12µM*,-13%,u
COc1ccc(/C=C2\C(=O)N(Cc3ccc(F)cc3)CC(=O)N2Cc2ccccc2)cc1,-24%,15µM*,x,10µM*,-2%,-24%
CCOC(=O)/C(=C\c1ccccc1)NC(=O)c1ccccc1,x,15%,x,-12%,3%,7%
CCOc1ccc(-n2c(N)c(C(=O)NCc3ccco3)c3nc4ccccc4nc32)cc1,-11%,-60%,-24%,x,8%,u
CCC(C)NC(=O)C1CN(S(=O)(=O)c2ccccc2)CCN1S(=O)(=O)c1ccccc1 (configuration not stated),-17%,x,x,-19%,-15%,-22%
CC(=O)c1c(C)[nH]c(C(=O)OCC(=O)Nc2cc(Cl)ccc2[N+](=O)[O-])c1C,x,u,x,10%,16%,10µM*
